Screens from PubChem BioAssay.
MARV entry inh = inhibitors of Marburg virus binding or cell entry | AID 540276 | 300,000 tested, 1.8% active | Potency, µM (highest dose often 37.8 µM), for the others: top-dose activity change, negative = inhibition, actives largely listed as inhibitors | Marburg virus pseudotyped entry inhibition, cell reporter; calls by dose curve; tested in HEK293 cells; also: potency is read from the fitted curve at half-maximal effect; % is scaled to controls: 0 for no effect and ±100 for the full control effect
LASV entry inh = Lassa virus entry inhibition | Lassa virus pseudotype entry inhibition, cell reporter | Potency, µM (series often up to 37.9 µM), for inactives: at the highest dose activity change, negative = inhibition, usual class: inhibitors | 300,000 tested, 1.2% active; calls by dose curve; tested in HEK293 cells; also: potency is read from the fitted curve at half-maximal effect; % is scaled to controls: 0 for no effect and ±100 for the full control effect; nearly all actives have a fitted effect of over 50% in size
HCV inh = blocks hepatitis C virus; Huh7.5.1 HCVcc-Cre infection, luciferase reporter, 44 h; Potency, µM (highest dose often 41.8 µM), without a hit: top-dose activity change, negative = inhibition, most hits filed as inhibitors; 340,000 tested, 3.4% active; also: potency is read from the fitted curve at half-maximal effect; % is scaled to controls: 0 for no effect and ±100 for the full control effect
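Reporter virus HCVcc-Cre (~0.5 moi) infects cells exposed to compound; seeding density 1,000 cells/well with 4 h settling beforehand. Luminescence, 15 sec read, taken 44 h post-infection following a 15 min RT substrate incubation.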
HCMV inh = inhibitors of human cytomegalovirus; HFF cells, HCMV-luciferase reporter, 72 h; active compounds read low; activity change, negative = inhibition, % at 57.5 µM; 410,000 tested, 4.5% active; in the data active = activity change below about -60%; inconclusive = no clear call, values can overlap the other calls; inactive = above about -39%; also: % is scaled to controls: 0 for no effect and ±100 for the full control effect
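Compounds were evaluated in HFFs infected with an HCMV luciferase reporter virus (MOI 1 PFU/cell). Luciferase in lysates collected 72 h post infection served as the replication measure.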
FMDV antiviral = antivirals against foot and mouth disease virus; FMDV antiviral cell-based qHTS; Potency, µM (highest dose often 57.9 µM), for inactives: at the top dose activity change, negative = inhibition, most hits filed as inhibitors; 410,000 tested, 1.2% active; AID 1159524; calls by dose curve; tested in HEK293T cells; also: read-out not given here; potency is read from the fitted curve at half-maximal effect; % is scaled to controls: 0 for no effect and ±100 for the full control effect; nearly all actives have a fitted effect of over 45% in size
HeLa G2M arrest = causes HeLa cells to arrest in G2/M phase; shares compounds with MARV entry inh; HeLa cell cycle G2/M arrest, Hoechst DNA content imaging; Potency, µM, hits mostly inhibitors; 25 tested, 60% active; AID 2441
WI-38 cytotox = WI-38 cytotoxicity of perinucleolar compartment inhibitors. Potency, µM (titrated, usually from 46.1 µM), without a hit: top-dose activity change, negative = cytotoxicity, usual class: inhibitors. WI-38 normal lung fibroblasts, ATPLite luminescence ATP viability, 24 h. 120 tested, under 10 active. shares compounds with MARV entry inh
PNC inh conf = confirmation of perinucleolar compartment assembly inhibitors; shares compounds with MARV entry inh; PC3M PTB-GFP, PNC prevalence imaging, 16 h; Potency, µM (doses to about 46.1 µM), for the others: at the top dose activity, negative = PNC inhibition, actives largely listed as inhibitors; 120 tested, 50% active
PC3M casp3-7 = counter-screen for PNC inhibitors: PC3M caspase 3/7 activation | shares compounds with MARV entry inh | PC3M-GFP caspase 3/7 activation, luminescence, 24 h | activity change, positive = activation, % at 46.1 µM | 120 tested, under 10 active | AID 2731
Starred values were filed as active, the others as inactive; u = inconclusive; x = no result given; [ ] = dose if it differs, or a comment. Only some compounds are listed: those with a hit (about 7.9% of all), similar ones and a draw of the others. Unless noted, calls follow the shape of the dose curve; as a rule, active = well fitted curve in the direction sought with a large enough effect; inconclusive = small, poorly fitted or top-dose-only effect, or another doubt; inactive = no such curve, though single readings can be large; an effect the other way counts as inactive or inconclusive.

SMILES | MARV entry inh | LASV entry inh | HCV inh | HCMV inh | FMDV antiviral | WI-38 cytotox | PNC inh conf | PC3M casp3-7 | others
Cc1ccc(Nc2nc3ccccc3nc2Nc2c(C)n(C)n(-c3ccccc3)c2=O)cc1 | 31% | 9% | 1% | -28 | -9% | x | x | x
O=C(Cn1cnc2cc([N+](=O)[O-])ccc2c1=O)NCCc1ccc(F)cc1 | -19%[46.1 µM] | 26%[46.1 µM] | 1% | -8 | -12% | x | x | x
OCc1cnc(SCc2ccccc2F)n1Cc1ccc(F)cc1 | x | 6%[46.1 µM] | x | -35 | 17% | x | x | x
CCN(CC)C(=O)N1c2ccccc2C=Cc2ccccc21 | 1.1µM* | 0.63µM* | u | -81* | u | 18% | 5µM* | -2
CCC(C)NC(=O)Nc1ccc(Br)cc1 (stereo not given) | u | 3%[46.1 µM] | 5% | u | 6% | x | x | x
CN(Cc1ccccc1)C(=O)c1ccc(CSc2nc3cccnc3n2Cc2ccccc2)cc1 | x | u | x | -71* | u | x | x | x
COc1ccc(C(=O)Nc2ccccn2)cc1 | 18%[46.1 µM] | 13% | 4% | 34 | 5% | x | x | x
O=C(N/N=C/c1cc(Cl)ccc1O)C(=O)Nc1ccccc1OC(F)(F)C(F)F | u | u | u | -88* | -25% | -8% | u | 6
COc1ccc(-n2c(SC(C)C(=O)Nc3ncc(Cl)cc3Cl)nc3ccccc32)cc1 (stereo not given) | u | 0.25µM* | u | -85* | -13% | u | 3.2µM* | 4
Cc1[nH]nc(SCC(=O)N(C)c2ccccc2)c1[N+](=O)[O-] | x | x | 13% | -25 | 19% | x | x | x
CCOC(=O)NC1(Nc2ccc(C)cc2)Oc2ccccc2O1 | -12% | u | u | 40 | 13% | 8% | -18% | -6
C=Cc1ccc(CSc2nc(-c3ccc(OC)cc3)nc3c2Cc2c(CO)cnc(C)c2O3)cc1 | x | -5%[46.1 µM] | x | 3 | -22% | x | x | x
C=C(C)[C@H]1Cc2c(ccc3c2O[C@@H]2COc4cc(OC)c(OC)cc4[C@@H]2C3=O)O1 | 0.58µM* | 2.3µM* | x | x | x | x | x | x | HeLa G2M arrest=0.63*
COc1ccc(Cc2nnc(N/N=C/c3ccc(O)cc3)[nH]c2=O)cc1OC | u | u | 0.89µM* | -100* | -25% | u | u | -2
C#CCn1c(S(=O)(=O)Cc2ccc(C)cc2)nc(-c2ccccc2)c1-c1ccccc1 | 4.6µM* | 3.3µM* | u | -95* | -12% | 3% | 7.9µM* | -5
Cc1ccc(O)c(C(=O)C=Cc2ccccc2)c1 | u | 7%[46.1 µM] | u | 8 | 35µM* | x | x | x
CNC1=C(N(C(C)=O)c2ccc(Br)cc2)C(=O)c2ccccc2C1=O | 2.3µM* | 5.6µM* | u | -100* | 8.9µM* | u | u | u
COCC1CCCCC1OS(N)(=O)=O (stereo not given) | x | x | 24% | -22 | -15% | x | x | x
CNC(=S)N/N=C/c1cn(CCOc2ccccc2OC)c2ccccc12 | u | -28% | u | 66 | 0% | -2% | u | 2
COc1ccc(OCC(=O)Nc2ccc3c(c2)nc(CCN2CCC(C)CC2)n3C)cc1 | x | x | 16% | -27 | 11% | x | x | x
COCC1CCN(C(=O)CCc2nnc(C3(c4ccc(Cl)cc4)CCC3)o2)CC1 | 4% | 8% | x | u | 19% | x | x | x
COc1cc(CNCCSc2nnnn2C)ccc1OCc1ccc(F)cc1 | u | 1%[46.1 µM] | x | -77* | 0% | x | x | x
Cc1cc[n+](C2=C([O-])c3ccccc3C(=O)/C2=N\S(=O)(=O)c2cccs2)cc1C | u | u | 11µM* | 4 | -24% | -24% | u | u
O=C(N/N=C/c1ccccc1O)c1cccc(C(F)(F)F)c1 | 5.6µM* | u | 4µM* | -102* | 68% | -7% | 28µM* | 0
CC(=O)O[C@H]1C(=O)[C@@]2(C)C([C@H](OC(=O)c3ccccc3)[C@]3(O)C[C@H](OC(=O)[C@H](O)[C@@H](NC(=O)c4ccccc4)c4ccccc4)C(C)=C1C3(C)C)[C@]1(OC(C)=O)CO[C@@H]1C[C@@H]2O (stereo not given in full) | 0.25µM* | u | x | x | -16%[39.8 µM] | x | x | x | HeLa G2M arrest=0.013*
SMILES | MARV entry inh | LASV entry inh | HCV inh | HCMV inh | FMDV antiviral | WI-38 cytotox | PNC inh conf | PC3M casp3-7 | others
CCOC(=O)Cc1csc(NC(=O)Nc2cccc(OC)c2)n1 | 1% | -25% | -7% | 51 | -12% | x | x | x
CCOC(=O)c1oc2nc(CC(C)C)c3c(c2c1N)CCCC3 | u | u | 2.8µM* | 14 | 6% | x | x | x
CCOC(=O)CSc1nc2c(sc3ccc([N+](=O)[O-])cc32)c(=O)n1Cc1ccco1 | 10% | 3% | 6.3µM* | -37 | -28% | 5% | -12% | 3
COc1cccc(N/C=C/C(=O)c2ccc(C)cc2)c1 | x | x | -27% | 62 | -16% | x | x | x
O=C(Nc1ccc(-c2nc3cccnc3s2)cc1)C1CCCO1 (stereo not given) | 2.6µM* | u | -15% | -38 | -38% | x | x | x
CC(=O)c1c(C)cc(C)c(CSc2nc(C)cc(=O)[nH]2)c1C | u | -14% | -5% | -36 | x | 0% | u | -4
COc1cc(-c2coc3c(C(=O)NCc4ccc(N(C)C)cc4)cccc23)ccc1O | x | x | x | 26 | 33% | x | x | x
O=C(C[n+]1cccc(Br)c1)c1ccc(-c2ccccc2)cc1 | x | x | u | -74* | 5% | x | x | x
Cc1cccnc1NC(=O)CCCc1c[nH]c2ccccc12 | 5%[46.1 µM] | 5%[46.1 µM] | 0% | 15 | 12% | x | x | x
CN1C(=O)C(=Cc2ccc(Sc3ccccc3)o2)C(=O)N(C)C1=O | 1%[46.1 µM] | 28% | 12% | -22 | -4% | x | x | x
CCN(CC)S(=O)(=O)c1ccc(C2=NOC3(C2)N(C)c2ccccc2C3(C)C)cc1 (stereo not given) | 1.8µM* | 0.73µM* | -13% | -76* | -27% | 8% | 5µM* | -8
COc1ccc(NC(=O)c2cc3ccccc3cc2OC)cc1 | -24% | u | 8.9µM* | 174 | 14% | x | x | x
CCCN1C(=O)C[C@H](S(=O)(=O)c2ccccc2)[C@H]1c1ccccc1OC | x | x | x | -9 | x | x | x | x
